Here are results for six molecules from PubChem BioAssay.

In assay [1] the target is Mitogen-activated protein kinase 7 (Homo sapiens) (UniProt Q13164). Kind of assay: Gal4-ERK5 driven luciferase induction – cell-based, HTS, primary screen (AID 1508626;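 active = luciferase signal above three times the same-plate solvent-only control wells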;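 note: luciferase driven by Gal4-ERK5 fusion binding five Gal4 sites before minimal TATA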). The following applies: HeLa Gal4-ERK5 transactivation, 18 h, at 5 µM, stronger effect = higher value.
Assay [2] is described as follows: galactose survival enhancers in mitochondrial complex I cybrids – cell-based, galactose medium, ATP luminescence, primary screen (AID 1645843;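 active = z-score of at least 1.8 in each of two replicates, scored against plate mean and spread of sample wells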;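 note: positive z means more ATP and so rescue of galactose-driven cybrid death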). The following applies: complex I mutant cybrid cells, 72 h, stronger effect = higher value.
The nature of assay [3]: blockers of polyQ-driven CASP3 activation – cell-based (AID 1583). As to conditions: polyglutamine-induced caspase-3 activation, cell assay; stronger effect = higher value;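 tested at 10 µM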.
The nature of assay [4]: yeast 75Q aggregation reduction – 75Q-TubU reporter (AID 1593). As to conditions: Yeast 75Q polyglutamine aggregation reporter.
A short description of assay [5]: restoration of touch response, mutant HTT neurons – whole organism, C. elegans mechanosensory neurons, N-terminal huntingtin (AID 1599). As to conditions: C. elegans polyQ-huntingtin mechanosensory neurons, stronger effect = higher value.
A short description of assay [6]: blockers of cytochrome c efflux from mitochondria – biochemical, purified mitochondria (AID 1603).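 Note: mouse liver mitochondria challenged with calcium chloride; signal normalized to the plate average as 100%.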 The following applies: stronger effect = lower value.
The nature of assay [7]: polyglutamine aggregate formation blockers (AID 1604). The following applies: polyglutamine-induced protein aggregation inhibition assay; stronger effect = higher value; tested at 2.5 µM.
A short description of assay [8]: glutamate transport activators, MN-1 cells, MN-1 cell line (AID 1612).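 Note: tested at 1 µM final; 0% = mean of DMSO vehicle wells on each plate; positive means more glutamate uptake than control and negative means less.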 The following applies: MN-1 motor neuron cells, stronger effect = higher value.
The nature of assay [9]: 75Q-TubH aggregate inhibition, S. cerevisiae, yeast (AID 1616). As to conditions: S. cerevisiae 75Q-TubH polyglutamine aggregation suppression; stronger effect = higher value.
Assay [10] is described as follows: signal quenchers or enhancers, Cy5 substrate/SSB – biochemical, NIH Clinical Collection, E. coli SSB, artefact control for HCV NS3 helicase inhibitor project (AID 743268). The following applies: Cy5-oligo bound E. coli SSB, fluorescence interference.
In assay [11] the test system is Hepatitis C virus NS3 helicase. Kind of assay: blockers of NS3h binding to DNA – biochemical, fluorescence polarization, NIH Clinical Collection, primary screen (AID 743270). As to conditions: NS3 helicase binding to Cy5-dT15 DNA, stronger effect = higher value, concentration not given here. In general terms: Polarisation of emitted light reports the rotation of a fluorescent probe.

Assay [12] addresses Single-stranded DNA-binding protein (Escherichia coli (strain K12)) (UniProt P0AGE0). The assay can be described thus: SSB-ssDNA binding inhibitors – biochemical, fluorescence polarization, NIH Clinical Collection, counter-screen for HCV NS3 helicase inhibitor project (AID 743271; in the data active = inhibition above about 28%). The following applies: E. coli SSB-DNA binding, stronger effect = higher value, concentration not given here.

Assay [13] can be described thus: compounds distorting NS3 helicase fluorescence signal – biochemical, NIH Clinical Collection, artefact control for HCV NS3 helicase inhibitor project (AID 743272).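 Note: HCV NS3 helicase with a Cy5 labelled single stranded DNA probe.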 As to conditions: fluorescence interference counterscreen, HCV NS3 helicase assay; stronger effect = lower value. (The purpose of a counterscreen is to sort out artefacts and off-target activity.)
A short description of assay [14]: modulation of C. elegans fzo-1 (AID 1259413).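 Note: fzo-1 mutant C. elegans worms in liquid wells.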 The following applies: C. elegans fzo-1 modulator screen, mean read-out; stronger effect = higher value.
The next assay deals with R275C/beta1. The assay can be described thus: BK channel mutant inhibitors and activators – cell-based, U2OS BacMam, thallium flux, beta subunits, selectivity assay, profiling panel (AID 1259406;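 active = thallium flux through the channel raised or lowered by more than 3 SD from vehicle-only wells, actives on both sides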;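 note: initial slope of Thallos dye fluorescence rise after thallium is added; log ratio against the mean of 0.3% DMSO vehicle wells on the same plate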). The following applies: U2OS BacMam BK variants, at 30 µM.
The test system of another assay is R275C/beta2Delta. The assay is described as above. As to conditions: U2OS BacMam BK variants, at 30 µM.
Another assay concerns R275C/beta4. Described as above. The following applies: U2OS BacMam BK variants, at 30 µM.
Another assay concerns R275C/Slo1WT/beta2. The assay is described as above. The following applies: U2OS BacMam BK variants, at 30 µM.
A short description of assay [15]: compounds altering viability of human ES cells (AID 493140).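 Note: cells exposed to compounds for four days before counting.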 The following applies: human embryonic stem cell survival screen; stronger effect = higher value.

SMILES strings stand for the structures. “And” between values parts separate entries of the source, which are not always exact repeats. Equal entries are not always repeated. For part of these data: Results with a measured potency or affinity are listed apart. The source made the active and inactive calls. Unless noted, the rule behind the calls is not given here.

Mitogen-activated protein kinase 7 (Homo sapiens), sequence (Q13164 whole entry, looked up, the tested form may be a part): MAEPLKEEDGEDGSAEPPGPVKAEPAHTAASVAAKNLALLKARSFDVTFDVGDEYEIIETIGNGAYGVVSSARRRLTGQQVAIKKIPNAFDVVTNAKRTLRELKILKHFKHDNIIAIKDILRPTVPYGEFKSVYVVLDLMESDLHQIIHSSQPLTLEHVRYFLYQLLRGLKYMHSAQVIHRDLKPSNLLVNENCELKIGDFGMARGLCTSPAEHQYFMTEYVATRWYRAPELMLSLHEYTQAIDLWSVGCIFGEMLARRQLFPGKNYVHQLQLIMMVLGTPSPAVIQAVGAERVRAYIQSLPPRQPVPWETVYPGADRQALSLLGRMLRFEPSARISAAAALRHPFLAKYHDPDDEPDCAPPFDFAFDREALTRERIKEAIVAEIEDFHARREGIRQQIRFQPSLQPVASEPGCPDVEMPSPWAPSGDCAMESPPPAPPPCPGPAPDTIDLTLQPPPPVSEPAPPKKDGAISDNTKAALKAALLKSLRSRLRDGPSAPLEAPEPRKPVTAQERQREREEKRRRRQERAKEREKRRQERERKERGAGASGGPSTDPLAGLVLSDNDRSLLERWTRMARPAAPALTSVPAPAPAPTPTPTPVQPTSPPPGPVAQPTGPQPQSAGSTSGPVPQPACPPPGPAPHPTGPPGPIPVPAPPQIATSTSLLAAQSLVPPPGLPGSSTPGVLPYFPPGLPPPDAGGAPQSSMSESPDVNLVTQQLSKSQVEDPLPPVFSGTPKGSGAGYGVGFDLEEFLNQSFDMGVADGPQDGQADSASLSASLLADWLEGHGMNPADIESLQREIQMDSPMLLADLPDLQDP

With `CC[C@H]1CN2CCc3cc(OC)c(OC)cc3[C@@H]2C[C@@H]1C[C@H]1NCCc2cc(OC)c(OC)cc21`, the luciferase signal in assay [1] is 24 AU (inactive). In assay [2], the z-score was -0.955 (inactive).

The inhibition is the drop in the measured response relative to a control, in per cent. In the case of `CC1=C(CC(=O)O)c2cc(F)ccc2/C1=C\c1ccc(S(C)=O)cc1` (stereo not drawn), the inhibition was 12.6% in assay [3], -7.73% (inactive) in assay [11] and -3.53% (inactive) in [12]. The molecule also yielded a score in [4] of 0.78. The rescue above control in [5] was -1.24. Moreover, the cytochrome c release ratio in assay [6] was determined as 0.97. In assay [7], this molecule displayed an inhibition of aggregation of 78.9%. The glutamate uptake change in [8] worked out at 3.54%. Besides, the aggregation suppression score in assay [9] turned out to be 1.01. Moreover, the results for the fluorescence ratio in [10] and in assay [13] were 1.04 (inactive) and 1.01 (inactive), respectively. Also, the mean signal in assay [14] was 230 (inactive). Besides, in [1], the luciferase signal is 56 AU (inactive). Also, the z-score in [2] is -0.94 (inactive) and -0.735 (inactive) and -0.12 (inactive). Also, the log fold change Tl+ flux with R275C/beta1 is -0.0305 (inactive); in the assay on R275C/beta2Delta it was -0.0296 (inactive); in the assay with R275C/beta4, 0.044 (inactive); in the assay on R275C/Slo1WT/beta2, 0.0257 (inactive).

For `CCC(C)(C)C(=O)O[C@H]1C[C@@H](C)C=C2C=C[C@H](C)[C@H](CC[C@@H]3C[C@@H](O)CC(=O)O3)[C@H]21`, the survival in assay [15] is 1.17 (inactive). Moreover, the fluorescence ratio in assay [10] was 1.04 (inactive); in assay [13], 0.92 (inactive). In addition, the values for the inhibition in [11] and in assay [12] were -1.36% (inactive) and 6.39% (inactive), respectively. Also, in [14], the mean signal is 230 (inactive). For the same molecule, the luciferase signal in assay [1] is 220 AU (inactive). Besides, in [2], the z-score is -1.4 (inactive) and -0.73 (inactive) and -0.85 (inactive). Also, the log fold change Tl+ flux in the assay with R275C/beta1 was 0.116 (active); in the assay on R275C/beta2Delta, 0.0611 (inactive); in the assay on R275C/beta4 it was 0.067 (inactive); in the assay with R275C/Slo1WT/beta2, -0.0513 (inactive).

With `CCN(CC)CCCC(C)Nc1ccnc2cc(Cl)ccc12` (stereo not drawn), the inhibition in [3] was found to be 9.86%. This molecule displayed a score in assay [4] of 1.1. In [5], this molecule showed a rescue above control of 4.09. The cytochrome c release ratio in assay [6] came out at 1.15. Also, the inhibition of aggregation in assay [7] was 68.5%. Also, in assay [8], the glutamate uptake change is -7.63%. The same molecule came in with an aggregation suppression score in assay [9] of 1.49. Moreover, the survival in assay [15] was 6.67 (inactive). Besides, the luciferase signal in assay [1] was 40 AU (inactive). Further, the z-score in assay [2] is -1.02 (inactive) and -1.18 (inactive).

For `CN(C)CCCN1c2ccccc2CCc2ccc(Cl)cc21`, the inhibition in [3] was -18.9%; in assay [11] it was -3.18% (inactive); in assay [12], 0.29% (inactive). The same molecule came in with a score in assay [4] of 0.98. In addition, the cytochrome c release ratio in assay [6] is 1.15. The molecule further registered an inhibition of aggregation in assay [7] of 66.7%. Further, the glutamate uptake change in assay [8] turned out to be 6.78%. This molecule also had an aggregation suppression score in assay [9] of 0.939. Further, the survival in [15] was 4.17 (inactive). Further, the fluorescence ratio in assay [10] and in assay [13] was 1 (inactive) each time. Further, the mean signal in assay [14] is 222 (inactive). Also, the luciferase signal in assay [1] is 32 AU (inactive). Besides, in assay [2], the z-score was -1.52 (inactive) and -1.25 (inactive) and -0.78 (inactive). Besides, the log fold change Tl+ flux is 0.00748 (inactive) with R275C/beta1, -0.0594 (inactive) with R275C/beta2Delta, 0.278 (active) with R275C/beta4 and -0.0809 (inactive) with R275C/Slo1WT/beta2.

For `CC(=O)CC(c1ccccc1)c1c(O)c2ccccc2oc1=O` (stereo not drawn), the inhibition in assay [3] is 17%; in assay [11] it was -2.27% (inactive); in assay [12], -3.53% (inactive). In assay [4], the score was 0.72. Also, the rescue above control in assay [5] is -6.3. Further, the cytochrome c release ratio in assay [6] turned out to be 1.4. The molecule also gave an inhibition of aggregation in assay [7] of 68.5%. For the same molecule, the glutamate uptake change in [8] was -2.55%. In addition, in assay [9], the aggregation suppression score came out at 0.635. Besides, the results for the fluorescence ratio in [10] and in [13] were 1 (inactive) and 0.99 (inactive), respectively. Moreover, in assay [14], the mean signal was 249 (inactive). In assay [1], the luciferase signal is 136 AU (inactive). In [2], the z-score is 2.31 (active). Further, the log fold change Tl+ flux with R275C/beta1 is -0.0262 (inactive); with R275C/beta2Delta, 0.0436 (inactive); with R275C/beta4, -0.00201 (inactive); in the assay with R275C/Slo1WT/beta2, 0.0306 (inactive).
